{"source": "PubChem BioAssay (NCATS)", "note": "Records with an inconclusive call do not appear. Entries that show only a call come without a potency. Activity calls are given as the source filed them. Calls follow the shape of the dose curve; as a rule, active = well fitted inhibition curve with a large enough effect; inconclusive = small, poorly fitted or top-dose-only effect; inactive = flat fitted curve, though single readings scatter.", "data": [{"target": "Calcium and integrin-binding protein 1 (Homo sapiens) (UniProt Q99828)", "sequence (Q99828 whole entry, looked up)": "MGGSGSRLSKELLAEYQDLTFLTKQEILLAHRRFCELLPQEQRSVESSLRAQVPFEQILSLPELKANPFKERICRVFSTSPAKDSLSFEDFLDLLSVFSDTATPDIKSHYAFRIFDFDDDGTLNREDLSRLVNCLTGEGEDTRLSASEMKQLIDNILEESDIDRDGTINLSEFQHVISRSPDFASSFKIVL", "test": "Primary qHTS for Identification of Calcium Integrin Binding Protein 1 (CIB1) Competitor (AID 1508620); also: top concentration of the series differs between compounds", "details": "CIB1-GST / FITC-alphaIIb peptide fluorescence polarization; series mostly up to 114 µM", "procedure,_shortened": "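Fluorescence polarization competition: GST-tagged CIB1 (1 uM final) preincubated with compound 15 min at room temperature, then FITC-labelled alphaIIb peptide (100 nM final) added. After 15 min at room temperature, polarization read at Ex 480/Em 540.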", "values": [{"compound": "Cc1cnc(-c2ccccc2C(C)C)nc1NCc1ccc(-c2ccnc(C(F)(F)F)c2)cc1", "Potency": "inactive"}, {"compound": "O=C(CN1C(=O)N/C(=C\\c2cccn2-c2cccc(C(=O)O)c2)C1=O)Nc1ccccc1F", "Potency": "inactive"}, {"compound": "CCOc1ccc(C(=O)Nc2ccc(-c3nc4ccccc4[nH]3)cc2)cc1", "Potency": "inactive"}, {"compound": "Cc1noc(C)c1-c1ccc2ncnc(NCc3cc(F)cc(F)c3)c2c1", "Potency": "inactive"}, {"compound": "Cc1cccc(NS(=O)(=O)c2ccc3c(c2)CCC(=O)N3)c1", "Potency": "inactive"}, {"compound": "O=C(Nc1ccc2ccccc2c1)Nc1nnc(-c2ccccc2)s1", "Potency": "inactive"}, {"compound": "CCOc1ccc(-c2csc(N3CCC(C(N)=O)CC3)n2)cc1", "Potency": "inactive"}, {"compound": "N#Cc1c(-c2cccc([N+](=O)[O-])c2)no[n+]1[O-]", "Potency": "inactive"}, {"compound": "Cc1nnc(-c2ccccc2)n1CCCn1ccnc1", "Potency": "inactive"}, {"compound": "CC(=O)Nc1sc2cnccc2c1-c1nc2ccccc2s1", "Potency": "inactive"}, {"compound": "CC(=O)Nc1sc2c(c1-c1cccnc1)CCNC2", "Potency": "inactive"}, {"compound": "COc1cccc(CNc2ccc(S(=O)(=O)Nc3nccs3)cc2)c1", "Potency": "inactive"}, {"compound": "O=C(c1ccccc1)N(C(=O)c1ccccc1)c1ncnc2c1C(c1ccccc1)c1c(ccc3ccccc13)O2", "note": "(stereo not drawn)", "Potency": "inactive"}, {"compound": "O=C(NC1CCCc2c1cnn2-c1ccc(F)cc1F)c1ccn[nH]1", "note": "(stereo not drawn)", "Potency": "inactive"}, {"compound": "CC(=O)NC(c1cc(F)c2cccnc2c1O)C1CC1", "note": "(stereo not drawn)", "Potency": "inactive"}, {"compound": "N#Cc1c(-c2csc(-c3no[n+]([O-])c3C#N)c2)no[n+]1[O-]", "Potency": "inactive"}, {"compound": "COC(=O)c1ccc(O)c2ncc(-c3ccc(C(=O)N4CCN(C)CC4)cc3)cc12", "Potency": "inactive"}, {"compound": "CCOC(=O)c1ccc(-c2ccc3ncnc(NCc4csc(C)n4)c3c2)o1", "Potency": "inactive"}]}]}
